High-throughput results: PubChem BioAssay, several laboratories
In the library only some 27% were active in any assay of this set; here they are far more common.
CYP2C9 inhib – human CYP2C9 inhibition. actives 20% (n = 96,000). P11712. inhibition, % at 5 µM. CYP2C9 Supersomes, luciferin-H conversion, luminescence;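 active = blocking of liver enzyme CYP2C9 beyond about 50% at 5 µM, limit read from the data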
Target sequence (P11712 whole entry, looked up): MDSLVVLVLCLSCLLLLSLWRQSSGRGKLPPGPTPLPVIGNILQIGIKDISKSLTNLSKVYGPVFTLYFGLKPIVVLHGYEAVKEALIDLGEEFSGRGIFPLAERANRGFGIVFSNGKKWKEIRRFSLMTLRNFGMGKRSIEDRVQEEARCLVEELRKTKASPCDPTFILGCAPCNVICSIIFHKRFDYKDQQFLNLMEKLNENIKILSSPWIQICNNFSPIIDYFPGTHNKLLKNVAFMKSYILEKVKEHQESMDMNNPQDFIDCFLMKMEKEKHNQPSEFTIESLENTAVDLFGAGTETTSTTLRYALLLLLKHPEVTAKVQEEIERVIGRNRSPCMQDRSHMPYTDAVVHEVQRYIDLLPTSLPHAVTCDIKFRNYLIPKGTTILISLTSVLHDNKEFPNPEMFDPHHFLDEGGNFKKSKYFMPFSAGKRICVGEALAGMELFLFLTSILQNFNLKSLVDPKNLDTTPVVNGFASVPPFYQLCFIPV
sEH inh – blocks human soluble epoxide hydrolase activity. recombinant human sEH enzymatic activity assay. inhibition, % at 2 µM. actives 0.34% (n = 91,000). P34913; in the data active = inhibition above about 80%
CYP2C19 activ – activators of human cytochrome P450 2C19. P33261. recombinant CYP2C19, luciferin-H EGE luminescence; stronger effect = higher value; 0 = fully inhibited enzyme, 1 = untreated enzyme. activation factor at 5 µM. 96,000 tested, under 10 active. AID 1025;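 active = activation factor of at least 2 at 5 µM in the primary screen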;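 also: 0 = wells with 2.5 mM tranylcypromine and 1 = vehicle-only wells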
sEH activator – activators of human soluble epoxide hydrolase; AID 717; activation, % at 2 µM; purified human sEH enzymatic activity, activator screen; actives 0.04% (n = 91,000); in the data active = activation above about 37%
CYP2C9 act – CYP2C9 (human) activation. activation factor at 5 µM. recombinant CYP2C9, luciferin-H conversion, luminescence; stronger effect = higher value; factor 1 = untreated enzyme, 0 = blocked. actives 1.4% (n = 96,000). AID 1024. P11712;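 active = activation factor of 2 or more for CYP2C9 at a 5 µM dose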;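 also: 0 = sulfaphenazole-blocked wells and 1 = vehicle-only wells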
CYP2C19 inhib – blocks human cytochrome P450 2C19 | inhibition, % at 5 µM | actives 21% (n = 96,000) | CYP2C19 Supersomes, luciferin-H EGE luminescence, 30 min;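 active = CYP2C19 inhibition above a set limit at 5 µM in the primary screen, cut at about 50% in these data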;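 also: plate controls were negative control wells for no effect and 2.5 mM tranylcypromine positive control for full effect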
* hit, by the source's call; nt = no result shown.

SMILES	CYP2C9 inhib	sEH inh	CYP2C19 activ	sEH activator	CYP2C9 act	CYP2C19 inhib
CC(=O)N1CCN=C1SCc1ccc(Cl)cc1	32	nt	0.6	nt	0.7	40
O=C(Nc1sccc1C(=O)N1CCOCC1)c1cccnc1	-10	12	1	-11	1.1	-4
CCC(=O)Nc1nc2ccccc2n1Cc1ccccc1	2	nt	0.7	nt	1	29
Cc1cc(Nc2ccc(Cl)cc2)n(-c2cccc(Cl)c2)n1	98*	1	0	-1	0	99*
CCc1ccccc1NC(=O)CN1CCC(NC(=O)COC)CC1	14	9	0.9	-8	0.9	8
Cc1ccccc1-c1nc(Cc2ccccc2)no1	9	-12	0.8	15	0.9	17
CC(C)c1cc(NC(=O)CSc2nnc(-c3ccccc3F)n2C)on1	58*	nt	0.6	nt	0.4	40
COc1ccc(Cl)cc1NC(=O)C1CCCN(S(=O)(=O)c2cccc3nonc23)C1 (stereo unspecified)	nt	-3	nt	0	nt	nt
CC(OC(=O)CN(C)S(=O)(=O)c1ccc(Cl)cc1)C(=O)Nc1cccc(Cl)c1 (stereo unspecified)	20	5	0.6	-7	0.8	37
c1ccc(Oc2cc(-c3ccccc3)ncn2)cc1	13	9	0.3	-4	0.9	66*
CC(C)NS(=O)(=O)c1ccc(CCC(=O)NCc2cccnc2)cc1	24	nt	0.9	nt	0.8	8
CN(c1ncc(C(F)(F)F)cc1Cl)n1cc(C(N)=O)c2ccccc2c1=O	83*	11	0.4	-12	0.2	57*
O=C(C1CCN(S(=O)(=O)N2CCC3(CC2)OCCO3)CC1)N1CCc2ccccc2C1	41	11	0.2	-10	0.6	76*
O=C(c1cccc(S(=O)(=O)N2CCCC2)c1)c1nnc(-c2ccncc2)o1	90*	5	0.2	-5	0.1	78*
COC(=O)CCc1c(C)[nH]c(C(=O)OCc2ccccc2)c1C	36	0	0.4	5	0.6	62*
COc1ccc(C2=NOC3(CC(=O)N(c4ccc(C)cc4)C3=O)C2)c(OC)c1 (stereo unspecified)	2	-5	1.1	6	1	-6
C=CCOC(=O)CN1C(=O)c2ccccc2C1=O	2	nt	0.4	nt	1	61*
CCOC(=O)CSC1=C(C#N)C(c2ccc(C)cc2)C(C(=O)OC)C(=O)N1 (stereo unspecified)	47	-2	0.5	3	0.5	54*
COc1ccc(S(=O)(=O)Cc2ccc(C(=O)N3CCN(c4ccccc4F)CC3)o2)cc1	89*	nt	0.5	nt	0.1	49
O=S(Cc1ccccc1)CC(O)(c1ccc(Cl)cc1)c1ccc(Cl)cc1 (stereo unspecified)	24	7	0.1	-6	0.8	85*
CCN1C(=O)N(c2ccc(Cl)cc2)C(C)=CC1(C)C	11	0	0.7	3	0.9	26
Cn1cc(CN2CCc3ccccc3C2)c2ccccc21	-40	6	0	-6	1.4	96*
CC1CCCC(C)N1CCNC(=O)C1CCN(S(=O)(=O)N2CCCCC2)CC1 (stereo unspecified)	-6	3	0.9	-4	1.1	6
COc1ccc(Cl)cc1NC(=S)N1CCN(c2ccccn2)CC1	-154	4	0.4	-5	2.5*	56*
CCn1c(=O)c(C(=O)CN(C)Cc2cccc(OC)c2OC)c(N)n(Cc2ccccc2)c1=O	34	-21	0.3	19	0.7	67*
SMILES	CYP2C9 inhib	sEH inh	CYP2C19 activ	sEH activator	CYP2C9 act	CYP2C19 inhib
Cc1c(O)nc(SC2CC(=O)N(c3ccccc3)C2=O)[nH]c1=O (stereo unspecified)	-2	2	1.1	1	1	-10
CC1=C(C(=O)OCc2ccc3c(c2)OCO3)C(c2ccc(F)cc2)NC(=O)N1 (stereo unspecified)	52*	-7	0.7	7	0.5	33
O=c1c(/C=C(\O)c2ccccc2)nc2ccccc2n1-c1ccccc1	34	1	0.5	-2	0.7	46
COc1ccc(S(=O)(=O)N(CC(=O)N2CCOCC2)c2cc(Cl)ccc2OC)cc1OC	33	nt	0.9	nt	0.7	10
CCN(CCCNC(=O)C1CCN(S(=O)(=O)N2CCC3(CC2)OCCO3)CC1)c1ccccc1	38	90*	0.5	-90	0.6	53*
COc1cccc(C(=O)Oc2cc3c4c(c2)C(C)=CC(C)(C)N4C(=O)C3=O)c1	-27	-7	1.1	9	1.3	-5
